Measurements: PubChem BioAssay (EPA / NIEHS)
Calls of active or inactive are those of the source. How the source made its calls: active means hit-call score of the fitted dose curve at least 0.9, where 1 is the maximum; inactive means score below 0.9.

These compounds were tested on Phosphatase and tensin (PTEN), PTEN (gene 5728) (assay: LTEA_HepaRG_PTEN: Life Technologies and Expression Analysis (LTEA) Assay for Phosphatase and tensin (PTEN) using HepaRG (AID 2283523)). Conditions: mRNA level, 48 h; actives raise or lower the signal.
Description: LTEA_HepaRG is a cell based, multiplexed-readout assay that uses HepaRG, a human liver cell line, with measurements taken at 48 hours after chemical dosing on a 96-well plate.LTEA_HepaRG_PTEN is one of 102 assay component(s) measured in the LTEA HepaRG cell culture assay. It is a marker of Cell proliferation, survival, death.Data from the assay component LTEA_HepaRG_PTEN was analyzed into 1 endpoint. This assay endpoint, LTEA_HepaRG_PTEN, was analyzed with bidirectional fitting relative to DMSO as the negative control and baseline of activity. Using a type of inducible reporter, measures of mRNA induction for gain or loss-of-signal activity can be used to understand regulation of transcription factor activity. To generalize the intended target to other relatable targets, this assay endpoint is annotated to the phosphatase intended target family, where the subfamily is dual-specific phosphatase.
A total of 1060 chemcials from the ToxCast library were tested in eight-point concentration-response experiments. Cell culture and cytotoxicity assays were conducted at Thermo Fisher Scientific's Custom Services facility (Madison, WI). A single lot of human HepaRG cells (Thermo Fisher Scientific, Frederick, MD) was used for the cell culture experiments. 96-well format collagen type I coated plates of human HepaRG cells were prepared using established methods. Briefly, cryopreserved HepaRG cells were thawed, plated at a density of approximately 100,000 cells/well in HepaRG Thaw, Plate, and General Purpose media (HPRG770, Thermo Fisher Scientific), and incubated for 48 hours. 0.5% DMSO was selected as vehicle control to balance the requisite need of DMSO in HepaRG cultures to maintain differentiation (for example, baseline metabolism, proportions of hepatocytes vs. cholangiocytes), while enabling further hepatic receptor pathway activation (for example, PXR and CAR) in response to chemical exposure. 48 hours after plating, the culture medium was replaced with HepaRG Serum-Free Incudtion Media. Cells were exposed to each test chemical in duplicate and maintained in CO2 incubators for another 48 hours. Chemical plates were thawed to room temperature and 200x concentrations of treatment groups were prepared. 8-point conentration-reponse curves were made with the highest exposure at 100 uM, followed by half-log dilutions, all in 0.5% DMSO. Each test plate contained variouse controls, induction positive controls (1mM phenobarbital), cytotoxicity positive controls ([…] aflatoxin B1), vehicle controls (0.5% DMSO), and total lysis controls (0.5% DMSO). Cell morphology images were taken using an Essen IncuCyte FLR automated microscope, with six 96-well plates imaged in about 24 minutes. Images were captured and exported and JPEG files. Spent culture media was transfered to black-well plates for the LDH assay, and remaining media was sorted at -80 C for later use. Cells were treated with RLT buffer and frozen until shipped for gene expression analysis. Total RNA was isolated from the cell suspension in 75 uL of Buffer RLT (Qiagen, Germantown, MD 20874) by Quintiles/Expression Analysis (Durham, NC) using a custom isolation procedure. Total RNA from each plate well was transferred to a preamplification plate. Fluidigm's 96.96 Dynamic ArrayTM (Fluidigm, Amsterdam, the Netherlands) technology was used for gene expression analyses by quantitative reverse transcription polymerase chain reaction (qRT-PCR, performed by Quintiles/Expression Analysis, Durham, NC)89. Standard TaqManTM Assays (Applied Biosystems/ThermoFisher Scientific, Foster City, CA) were used to assess the expression of 93 genes selected based on their selectivity and sensitivity to important hepatic receptors known to be modulated by environmental chemicals; importance in human hepatocyte functionality; and hepatotoxicity. […]
For `CCCCSP(=O)(SCCCC)SCCCC`, the outcome was “inactive”.
In the case of `CSC1=N[C@@](C)(c2ccccc2)C(=O)N1Nc1ccccc1`, the outcome is reported as “inactive”.
`C=C(C)[C@H]1Cc2c(ccc3c2O[C@@H]2COc4cc(OC)c(OC)cc4[C@@H]2C3=O)O1` was tested, and the outcome was “inactive”.
In the case of `CC(=NC#N)N(C)Cc1ccc(Cl)nc1`, the outcome is reported as “inactive”.
`N#CSCSC#N` was tested, and the outcome was “inactive”.
With `C#CCC1=C(C)C(OC(=O)C2C(C=C(C)C)C2(C)C)CC1=O` (stereo not given) the outcome was “inactive”.
With `CNc1cnn(-c2cccc(C(F)(F)F)c2)c(=O)c1Cl` the outcome was “inactive”.
For `CC(COc1ccc(Oc2ccccc2)cc1)Oc1ccccn1` (stereo not given), the outcome was “inactive”.
With `CCC(CC)Nc1c([N+](=O)[O-])cc(C)c(C)c1[N+](=O)[O-]` the outcome was “inactive”.
`CCOP(=S)(OCC)Oc1ccc2c(C)c(Cl)c(=O)oc2c1` was tested, and the outcome was “inactive”.
In the case of `O=c1ccc(=O)[nH][nH]1`, the outcome is reported as “inactive”.
In the case of `CCOP(=O)(SC(C)CC)N1CCSC1=O` (stereo not given), the outcome is reported as “inactive”.
`CCOP(=S)(Oc1cnc(C(C)(C)C)nc1)OC(C)C` (stereo not given) was tested, and the outcome was “inactive”.
In the case of `CC1(C(=O)Nc2ccc(O)c(Cl)c2Cl)CCCCC1`, the outcome is reported as “inactive”.
With `Cc1cc(C2CC2)nc(Nc2ccccc2)n1` the outcome was “inactive”.
With `CC(C1CC1)C(O)(Cn1cncn1)c1ccc(Cl)cc1` (stereo not given) the outcome was “inactive”.
`CCc1cccc(C)c1N(C(=O)CCl)C(C)COC` (stereo not given) was tested, and the outcome was “inactive”.
`CCOC(=O)COc1cc(-c2nn(C)c(OC(F)F)c2Cl)c(F)cc1Cl` was tested, and the outcome was “inactive”.
In the case of `C#CC(C)(C)NC(=O)c1cc(Cl)cc(Cl)c1`, the outcome is reported as “inactive”.
With `CCOP(=S)(OCC)Oc1ccc([N+](=O)[O-])cc1` the outcome was “inactive”.
With `COc1cccc(C(=O)NN(C(=O)c2cc(C)cc(C)c2)C(C)(C)C)c1C` the outcome was “inactive”.
`COP(=O)(NC(C)=O)SC` (stereo not given) was tested, and the outcome was “inactive”.
With `CCOC(=O)CC(SP(=O)(OC)OC)C(=O)OCC` (stereo not given) the outcome was “inactive”.
In the case of `CNC(=O)ON=C(SC)C(=O)N(C)C`, the outcome is reported as “inactive”.
With `COc1ccc(C(=CC(=O)N2CCOCC2)c2ccc(Cl)cc2)cc1OC` the outcome was “inactive”.
`CN(C)NC(=O)CCC(=O)O` was tested, and the outcome was “inactive”.
In the case of `CCOP(=S)(OCC)SCCSCC`, the outcome is reported as “inactive”.
For `COc1cc(OC)nc(Sc2cccc(Cl)c2C(=O)O)n1`, the outcome was “inactive”.
For `CCCCOC(=O)[C@@H](C)Oc1ccc(Oc2ccc(C#N)cc2F)cc1`, the outcome was “inactive”.
For `C[Si](Cn1cncn1)(c1ccc(F)cc1)c1ccc(F)cc1`, the outcome was “inactive”.
`CCOP(=S)(OCC)Oc1cc(C)nc(C(C)C)n1` was tested, and the outcome was “inactive”.
For `S=C1NCCN1`, the outcome was “inactive”.
`CCCOCC(=Nc1ccc(Cl)cc1C(F)(F)F)n1ccnc1` was tested, and the AC50 was 81.8 µM (active).
For `CCC(=NOC/C=C/Cl)C1=C(O)CC(C2CCOCC2)CC1=O` (stereo not given), the outcome was “inactive”.
For `CCNc1nc(Cl)nc(NC(C)(C)C#N)n1`, the outcome was “inactive”.
In the case of `CSc1nc(NC(C)C)nc(NC(C)C)n1`, the outcome is reported as “inactive”.
`CC(C)=CC1C(C(=O)OCN2C(=O)C3=C(CCCC3)C2=O)C1(C)C` (stereo not given) was tested, and the outcome was “inactive”.
For `Nc1c(Cl)cc([N+](=O)[O-])cc1Cl`, the AC50 was 4.24 µM (active).
For `CCC(=O)Nc1ccc(Cl)c(Cl)c1`, the outcome was “inactive”.
`CN(C)[C@@H]1C(=O)C(C(N)=O)=C(O)[C@@]2(O)C(=O)C3=C(O)c4c(O)cccc4[C@@](C)(O)[C@H]3[C@H](O)[C@@H]12` was tested, and the outcome was “inactive”.
